Data: ChEMBL document CHEMBL1157539, “Thousands of chemical starting points for antimalarial lead identification” (Nature, 2010)

Legend:
Type in all cases: functional
[1] = system: Plasmodium falciparum; assay: GSK_TCMDC: Inhibition of Plasmodium falciparum 3D7 in whole red blood cells, using parasite LDH activity as an index of growth. Test compounds present at 2uM
[2] = system: Plasmodium falciparum; assay: GSK_TCMDC: Inhibition of Plasmodium falciparum Dd2 in whole red blood cells, using parasite LDH activity as an index of growth. Test compounds present at 2uM
[3] = system: HepG2; assay: GSK_TCMDC: Percent inhibition of human HepG2 cell line. Test compounds present at 10uM.

**Q.** With `CC(=O)Nc1ccc(OCCCCN(Cc2ccccc2OC(F)(F)F)c2ccc(C(F)(F)F)c(C#N)c2)c(Cl)c1` as the compound, how does the Inhibition [1] read?
**A.** 89%

**Q.** And the Inhibition [2]?
**A.** 96%

**Q.** What about the Inhibition [3] of the same compound?
**A.** 11%

**Q.** Which results are given for `CC1(C)C(=O)Nc2ccccc2N1C(=O)CN1CCN(c2ccccc2O)CC1`?
**A.** Inhibition [1]: 92%; Inhibition [2]: 72%; Inhibition [3]: 7%

**Q.** How did the Inhibition [1] turn out when `Cc1ccc(NC(=O)c2ccc(Cl)cc2)cc1-c1ccc(C(=O)Nc2ccncc2)cc1` was run?
**A.** 98%

**Q.** What about the Inhibition [2] of the same compound?
**A.** 5%

**Q.** And the Inhibition [3]?
**A.** 36%

**Q.** With `Cc1nc(-c2ccc(-c3ccc(C(=O)Nc4ccc(C(C)C)c(OCCN(C)C)c4)cc3)c(C)c2)no1.O=C(O)C(=O)O` as the compound, how does the Inhibition [1] read?
**A.** 99%

**Q.** What about the Inhibition [2] of the same compound?
**A.** 45%

**Q.** And the Inhibition [3]?
**A.** 49%

**Q.** For `O=C(Nc1ccc(-c2nc3ccccc3[nH]2)cc1)c1cccc(S(=O)(=O)N2CCCC2)c1`, which Inhibition [1] is on record?
**A.** 100%

**Q.** And the Inhibition [2]?
**A.** 64%

**Q.** What about the Inhibition [3] of the same compound?
**A.** 0%

**Q.** `CC(C)c1cc(N)c2cc(NC(=O)COCC(=O)Nc3ccc4nc(C(C)C)cc(N)c4c3)ccc2n1` was tested. Which Inhibition [1] did it give?
**A.** 95%

**Q.** What about the Inhibition [2] of the same compound?
**A.** 95%

**Q.** What about the Inhibition [3] of the same compound?
**A.** 0%

**Q.** For `O=C(/C=C/c1ccc(C(F)(F)F)cc1)NCCCCCN1CCN(C(=O)Nc2ccc(Cl)c(Cl)c2)CC1`, which Inhibition [1] is on record?
**A.** 95%

**Q.** And the Inhibition [2]?
**A.** 0%

**Q.** What about the Inhibition [3] of the same compound?
**A.** 37%

**Q.** What does the source list for `Cc1cccc(C)c1OC(=O)C(C)C(O)C1(Sc2ccccc2)CCN(C)CC1` (stereo not given)?
**A.** Inhibition [1]: 98%; Inhibition [2]: 92%; Inhibition [3]: 23%

**Q.** With `CN1CCCN(c2ccnc3cc4c(cc23)N(C(=O)c2ccc(C(F)(F)F)cc2)CC4)CC1.Cl` as the compound, how does the Inhibition [1] read?
**A.** 100%

**Q.** What about the Inhibition [2] of the same compound?
**A.** 63%

**Q.** And the Inhibition [3]?
**A.** 10%

**Q.** With `O=C(N[C@@H](CC1CCCCC1)C(=O)NCc1cccc2ccccc12)c1ccc(O)c(-c2ccc(Cl)c(Cl)c2)c1` as the compound, how does the Inhibition [1] read?
**A.** 97%

**Q.** And the Inhibition [2]?
**A.** 99%

**Q.** What about the Inhibition [3] of the same compound?
**A.** 0%
